The source made the active and inactive calls.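 Rule for the calls, unless noted: active = mean inhibition above 46.5%, the solvent-only control mean plus 3 SD; inactive = the rest.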
Each compound was assayed on transactivating tegument protein VP16 (Human herpesvirus 1) (assay: VP16 transactivation reporter inhibitors, counter-screen for SRC2 inhibitor project, cell-based, luminescence, single concentration (AID 652007; in the data active = inhibition above about 36%)). Settings: cell-based VP16 transactivation luciferase reporter, at 8.9 µM, hits give high values.

Compound	inhibition
COc1ccc(NC(=O)CSCC(=O)Nc2ccccc2C(=O)N2CCCCC2)cc1	-8.77% (inactive)
CC(=O)N1CCCc2cc(S(=O)(=O)N3CCCC(C(=O)NCc4ccccc4Cl)C3)ccc21 (stereo not given)	24.9% (inactive)
CCCN1C(=O)C2C(C(=O)Nc3cccc(OC)c3)C3C=CC2(O3)C1C(=O)NC1CCCCC1 (stereo not given)	-13.7% (inactive)
CCN(CC)C(=O)C1CCCN(c2ncnc3c2cnn3-c2cccc(C)c2)C1 (stereo not given)	-13.2% (inactive)
COc1ccc(S(=O)(=O)N2CCC(C(=O)c3ccc4c(c3)OCCO4)CC2)cc1	-0.72% (inactive)
O=C(Nc1ccc2nc3n(c(=O)c2c1)CCCCC3)c1cc([N+](=O)[O-])ccc1F	32.1% (inactive)
CCOc1cc(/C=C2/NC(=O)N(Cc3ccccc3F)C2=O)ccc1O	4.78% (inactive)
CCc1sc(NC(=O)CN2CCOCC2)nc1-c1ccccc1	-0.48% (inactive)
CCOc1ccc(NC(=O)CN(C)C(=O)c2cn(-c3ccccc3)nc2-c2cccs2)cc1OCC	-4.29% (inactive)
CCCCSc1nc(C)cc(SCC(=O)N/N=C/c2cccc(OC)c2O)n1	-16.2% (inactive)
CCOC(=O)C1=CCN(S(=O)(=O)c2ccccc2C)C1c1ccc(Cl)c(Cl)c1 (stereo not given)	-18.3% (inactive)
Cc1nc(N/N=C/c2ccccn2)sc1C	29.8% (inactive)
Cc1ccc(S(=O)(=O)C(NC(=O)c2ccccc2)=C(Cl)Cl)cc1	14.1% (inactive)
COC(=O)c1ccc2c(=O)[nH]c(COC(=O)c3[nH]c(C)c(C(C)=O)c3C)nc2c1	-18.3% (inactive)
COCCN(C(=O)CCC(=O)Nc1nccs1)C(C(=O)NC(C)(C)C)c1ccc(C)cc1 (stereo not given)	11.2% (inactive)
Cc1nnc(SCC2=C(C(=O)O)N3C(=O)C(NC(=O)Cn4nc(C)c(Cl)c4C)C3SC2)s1 (stereo not given)	-2.47% (inactive)
COc1cc(OC)cc(-c2cc3nc(C)c(CCC(=O)NCc4ccccc4)c(C)n3n2)c1	66.8% (active)
CCN(CC)S(=O)(=O)c1ccc(NC2c3ccccc3C(=O)N2Cc2ccco2)cc1 (stereo not given)	-12.8% (inactive)
CC(C)C[C@@H]1Cc2[nH][nH]c(=O)c2[C@H](C(C)C)O1	-6.29% (inactive)
CC(=O)c1cc2c(cc1NC(=O)c1ccc(-n3nc(C)cc3C)cc1)OCO2	-6.86% (inactive)

Compound	inhibition
CC(=O)c1cccc(NC(=O)Nc2ccc(C(=O)N3CCOCC3)cc2)c1	-8.69% (inactive)
COc1ccc(NC(=O)CSc2nnnn2C2CCCCC2)c(OC)c1	1.44% (inactive)
CCOC(=O)C1CCN(S(=O)(=O)c2ccc(NC(=O)OC)cc2)CC1	-1.65% (inactive)
COC(=O)c1c(N)sc(C(=O)NCCc2ccccc2)c1C	-1.83% (inactive)
CCN(CC)CCNC(=O)c1ccc(NC(=O)c2ccc(S(=O)(=O)N3CCCC3)cc2)cc1	-4.61% (inactive)
Cc1nc2cc(-c3ccccc3)nn2c(C)c1CCC(=O)NCc1ccco1	-27.7% (inactive)
Oc1cccc(C(Nc2nccs2)c2ccc3cccnc3c2O)c1 (stereo not given)	-15.2% (inactive)
CCc1ccc(/C=C2\SC(=S)N(CCCC(=O)N3CCN(C)CC3)C2=O)cc1	-9.42% (inactive)
Cc1ccc(-c2c3c(nc4sc(C(N)=O)c(N)c24)CCC3)cc1	1.89% (inactive)
COc1ccc(-c2nc3ccccn3c2NC2CCCCC2)cc1SC1CCCCC1	17.4% (inactive)
Cc1ccc2c(c1)N(C(=O)CCC(=O)NCCCN1CCN(C)CC1)CC(C)O2 (stereo not given)	-11.4% (inactive)
O=C(NCCCN1CCN(c2ccccc2)CC1)C1CCCN(c2ncnc3c2nc2n3CCCCC2)C1 (stereo not given)	6.18% (inactive)
O=c1oc2ccc(C#CC3(O)CCCCC3)cc2cc1-n1cc(-c2ccccn2)nn1	-8.43% (inactive)
O=C(CCCSc1nc2ccccc2s1)NC1=NCCS1	27.1% (inactive)
CCn1nc(C)cc1-c1nnc(Sc2ncc([N+](=O)[O-])s2)n1C	85.2% (active)
Cc1cccc(N2CC(C(=O)NC3CCCCCC3)CC2=O)c1C (stereo not given)	-3.4% (inactive)
O=[N+]([O-])c1ccc(Sc2nnnn2-c2ccccc2)nc1	12.5% (inactive)
COc1ccc(NC(=O)Nc2nnc(Cc3ccc(OC)c(OC)c3)s2)cc1	4.37% (inactive)
O=S(=O)(c1ccc(Cl)cc1)c1snnc1-c1ccccc1	31.6% (inactive)
CCCCc1ccc(N/C(N)=N/c2nc(C)cc(C)n2)cc1	30.2% (inactive)

What follows are compounds tested against Nuclear receptor coactivator 2 (Homo sapiens) (UniProt Q15596) (assay: SRC2 coactivator transcriptional activity inhibitors, confirmation, cell-based, luminescence, HEK293, triplicate (AID 652008;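 note: 0% = DMSO-treated cells and 100% = Gossypol at 36 µM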)). Settings: HEK293 GAL4-SRC2 luciferase reporter, at 8.9 µM, hits give high values.
Chain of Nuclear receptor coactivator 2 (Homo sapiens) (Q15596 whole entry, looked up, the tested form may be a part): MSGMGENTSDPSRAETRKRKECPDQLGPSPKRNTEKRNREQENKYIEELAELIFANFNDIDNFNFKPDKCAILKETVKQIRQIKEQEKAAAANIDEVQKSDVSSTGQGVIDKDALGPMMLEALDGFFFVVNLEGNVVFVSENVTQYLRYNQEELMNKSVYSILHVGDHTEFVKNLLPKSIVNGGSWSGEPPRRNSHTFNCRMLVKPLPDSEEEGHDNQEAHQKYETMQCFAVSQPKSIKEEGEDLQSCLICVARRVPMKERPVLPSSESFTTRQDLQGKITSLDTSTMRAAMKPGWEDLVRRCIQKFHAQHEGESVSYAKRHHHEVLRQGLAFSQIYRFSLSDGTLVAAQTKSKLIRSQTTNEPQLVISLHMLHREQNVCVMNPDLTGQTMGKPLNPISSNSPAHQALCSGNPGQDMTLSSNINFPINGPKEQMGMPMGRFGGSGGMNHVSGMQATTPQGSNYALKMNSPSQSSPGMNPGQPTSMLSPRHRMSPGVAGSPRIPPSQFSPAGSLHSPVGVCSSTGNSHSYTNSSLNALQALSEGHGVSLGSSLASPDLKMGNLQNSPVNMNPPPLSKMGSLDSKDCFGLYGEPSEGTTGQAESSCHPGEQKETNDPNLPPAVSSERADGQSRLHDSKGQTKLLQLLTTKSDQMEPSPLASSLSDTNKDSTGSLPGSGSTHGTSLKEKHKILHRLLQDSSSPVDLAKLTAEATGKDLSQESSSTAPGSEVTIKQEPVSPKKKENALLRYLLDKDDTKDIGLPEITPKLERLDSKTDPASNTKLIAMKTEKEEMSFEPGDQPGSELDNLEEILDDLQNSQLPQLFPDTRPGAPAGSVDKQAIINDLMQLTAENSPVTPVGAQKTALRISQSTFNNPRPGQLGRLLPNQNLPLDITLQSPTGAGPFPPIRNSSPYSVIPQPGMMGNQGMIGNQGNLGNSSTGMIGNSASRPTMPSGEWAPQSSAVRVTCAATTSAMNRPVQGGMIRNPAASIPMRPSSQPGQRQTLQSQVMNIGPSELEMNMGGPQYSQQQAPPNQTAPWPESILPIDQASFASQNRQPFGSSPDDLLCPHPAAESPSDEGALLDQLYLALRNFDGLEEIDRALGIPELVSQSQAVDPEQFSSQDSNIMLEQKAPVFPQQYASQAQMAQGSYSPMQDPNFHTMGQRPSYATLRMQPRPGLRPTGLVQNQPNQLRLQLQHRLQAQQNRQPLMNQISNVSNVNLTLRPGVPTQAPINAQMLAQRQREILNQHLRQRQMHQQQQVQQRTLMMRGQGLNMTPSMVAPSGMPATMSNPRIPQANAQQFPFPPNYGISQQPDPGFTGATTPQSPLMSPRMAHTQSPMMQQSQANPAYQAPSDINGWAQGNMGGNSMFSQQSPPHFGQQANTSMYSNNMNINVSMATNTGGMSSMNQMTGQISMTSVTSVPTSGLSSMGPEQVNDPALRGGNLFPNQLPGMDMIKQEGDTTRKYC

Compound	inhibition
COc1ccc(NC(=O)CSCC(=O)Nc2ccccc2C(=O)N2CCCCC2)cc1	-20.5% (inactive)
CC(=O)N1CCCc2cc(S(=O)(=O)N3CCCC(C(=O)NCc4ccccc4Cl)C3)ccc21 (stereo not given)	21.1% (inactive)
CCCN1C(=O)C2C(C(=O)Nc3cccc(OC)c3)C3C=CC2(O3)C1C(=O)NC1CCCCC1 (stereo not given)	-16.6% (inactive)
CCN(CC)C(=O)C1CCCN(c2ncnc3c2cnn3-c2cccc(C)c2)C1 (stereo not given)	30.7% (inactive)
COc1ccc(S(=O)(=O)N2CCC(C(=O)c3ccc4c(c3)OCCO4)CC2)cc1	-0.4% (inactive)
O=C(Nc1ccc2nc3n(c(=O)c2c1)CCCCC3)c1cc([N+](=O)[O-])ccc1F	30.4% (inactive)
CCOc1cc(/C=C2/NC(=O)N(Cc3ccccc3F)C2=O)ccc1O	30.1% (inactive)
CCc1sc(NC(=O)CN2CCOCC2)nc1-c1ccccc1	-0.93% (inactive)
CCOc1ccc(NC(=O)CN(C)C(=O)c2cn(-c3ccccc3)nc2-c2cccs2)cc1OCC	16% (inactive)
CCCCSc1nc(C)cc(SCC(=O)N/N=C/c2cccc(OC)c2O)n1	22.5% (inactive)
CCOC(=O)C1=CCN(S(=O)(=O)c2ccccc2C)C1c1ccc(Cl)c(Cl)c1 (stereo not given)	-14% (inactive)
Cc1nc(N/N=C/c2ccccn2)sc1C	60.2% (active)
Cc1ccc(S(=O)(=O)C(NC(=O)c2ccccc2)=C(Cl)Cl)cc1	16.8% (inactive)
COC(=O)c1ccc2c(=O)[nH]c(COC(=O)c3[nH]c(C)c(C(C)=O)c3C)nc2c1	12.3% (inactive)
COCCN(C(=O)CCC(=O)Nc1nccs1)C(C(=O)NC(C)(C)C)c1ccc(C)cc1 (stereo not given)	5.44% (inactive)
Cc1nnc(SCC2=C(C(=O)O)N3C(=O)C(NC(=O)Cn4nc(C)c(Cl)c4C)C3SC2)s1 (stereo not given)	-7.12% (inactive)
COc1cc(OC)cc(-c2cc3nc(C)c(CCC(=O)NCc4ccccc4)c(C)n3n2)c1	72.1% (active)
CCN(CC)S(=O)(=O)c1ccc(NC2c3ccccc3C(=O)N2Cc2ccco2)cc1 (stereo not given)	-30.1% (inactive)
CC(C)C[C@@H]1Cc2[nH][nH]c(=O)c2[C@H](C(C)C)O1	-23.6% (inactive)
CC(=O)c1cc2c(cc1NC(=O)c1ccc(-n3nc(C)cc3C)cc1)OCO2	-7.82% (inactive)

Compound	inhibition
CC(=O)c1cccc(NC(=O)Nc2ccc(C(=O)N3CCOCC3)cc2)c1	17.1% (inactive)
COc1ccc(NC(=O)CSc2nnnn2C2CCCCC2)c(OC)c1	14.6% (inactive)
CCOC(=O)C1CCN(S(=O)(=O)c2ccc(NC(=O)OC)cc2)CC1	-1.21% (inactive)
COC(=O)c1c(N)sc(C(=O)NCCc2ccccc2)c1C	49.4% (active)
CCN(CC)CCNC(=O)c1ccc(NC(=O)c2ccc(S(=O)(=O)N3CCCC3)cc2)cc1	-8.26% (inactive)
Cc1nc2cc(-c3ccccc3)nn2c(C)c1CCC(=O)NCc1ccco1	46.5% (active)
Oc1cccc(C(Nc2nccs2)c2ccc3cccnc3c2O)c1 (stereo not given)	7.61% (inactive)
CCc1ccc(/C=C2\SC(=S)N(CCCC(=O)N3CCN(C)CC3)C2=O)cc1	11.9% (inactive)
Cc1ccc(-c2c3c(nc4sc(C(N)=O)c(N)c24)CCC3)cc1	34.5% (inactive)
COc1ccc(-c2nc3ccccn3c2NC2CCCCC2)cc1SC1CCCCC1	-1.51% (inactive)
Cc1ccc2c(c1)N(C(=O)CCC(=O)NCCCN1CCN(C)CC1)CC(C)O2 (stereo not given)	-10.8% (inactive)
O=C(NCCCN1CCN(c2ccccc2)CC1)C1CCCN(c2ncnc3c2nc2n3CCCCC2)C1 (stereo not given)	-21.6% (inactive)
O=c1oc2ccc(C#CC3(O)CCCCC3)cc2cc1-n1cc(-c2ccccn2)nn1	-3.27% (inactive)
O=C(CCCSc1nc2ccccc2s1)NC1=NCCS1	20.4% (inactive)
CCn1nc(C)cc1-c1nnc(Sc2ncc([N+](=O)[O-])s2)n1C	93.9% (active)
Cc1cccc(N2CC(C(=O)NC3CCCCCC3)CC2=O)c1C (stereo not given)	-3.61% (inactive)
O=[N+]([O-])c1ccc(Sc2nnnn2-c2ccccc2)nc1	40.7% (inactive)
COc1ccc(NC(=O)Nc2nnc(Cc3ccc(OC)c(OC)c3)s2)cc1	-0.57% (inactive)
O=S(=O)(c1ccc(Cl)cc1)c1snnc1-c1ccccc1	76.7% (active)
CCCCc1ccc(N/C(N)=N/c2nc(C)cc(C)n2)cc1	32.1% (inactive)
